HCV inhibitor – HCV inhibition; Huh7.5.1 HCVcc-Cre infection, luciferase reporter, 44 h; Potency, µM (highest dose often 41.8 µM), without a hit: at the top dose activity change, negative = inhibition, most hits filed as inhibitors; hit rate 3.4% among 340,000; AID 651820; also: potency is read from the fitted curve at half-maximal effect
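Infectious HCVcc-Cre (~0.5 moi) was added to cells just after compound, with cells seeded 4 h earlier at 1,000 per well. Luciferase activity after 44 h culture reported infection; substrate was incubated 15 min at room temperature before reading.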
HCMV antiviral – inhibitors of human cytomegalovirus | HFF cells, HCMV-luciferase reporter, 72 h; active compounds read low | activity change, negative = inhibition, % at 57.5 µM | hit rate 4.5% among 410,000; in the data active = activity change below about -60%; inconclusive = no clear call, values can overlap the other calls; inactive = above about -39%
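Two compound doses tested in HFFs infected with HCMV-luciferase, MOI 1 PFU/cell, 72 h at 37C. Lysate luminescence read with OneGlo; data normalized against buffer-only and 10uM Salinomycin inhibitor controls.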
FMDV inh – blocks foot and mouth disease virus; FMDV antiviral cell-based qHTS; Potency, µM (highest dose often 57.9 µM), for inactives: at the highest dose activity change, negative = inhibition, most hits filed as inhibitors; hit rate 1.2% among 410,000; calls by dose curve; tested in HEK293T cells; also: read-out not given here; potency is read from the fitted curve at half-maximal effect; nearly all actives have a fitted effect of over 45% in size
Vaccinia Venus – vaccinia inhibition (Venus reporter); Potency, µM (doses to about 36.5 µM), for inactives: top-dose activity change, negative = inhibition, most hits filed as inhibitors; hit rate 0.46% among 330,000; Vaccinia virus Venus reporter expression, fluorescence; AID 720580; calls by dose curve; tested in A549 cells; also: potency is read from the fitted curve at half-maximal effect; nearly all actives have a fitted effect of over 30% in size
FBPA Giardia inh – inhibitors of Giardia lamblia fructose-1,6-bisphosphate aldolase. hit rate 0.71% among 290,000. Potency, µM (top dose mostly 59.6 µM), for inactives: at the top dose activity, negative = inhibition, most hits filed as inhibitors. A8B2U2. purified Giardia FBPA; also: potency is read from the fitted curve at half-maximal effect; nearly all actives have a fitted effect of over 55% in size
Target sequence (A8B2U2 whole entry, looked up): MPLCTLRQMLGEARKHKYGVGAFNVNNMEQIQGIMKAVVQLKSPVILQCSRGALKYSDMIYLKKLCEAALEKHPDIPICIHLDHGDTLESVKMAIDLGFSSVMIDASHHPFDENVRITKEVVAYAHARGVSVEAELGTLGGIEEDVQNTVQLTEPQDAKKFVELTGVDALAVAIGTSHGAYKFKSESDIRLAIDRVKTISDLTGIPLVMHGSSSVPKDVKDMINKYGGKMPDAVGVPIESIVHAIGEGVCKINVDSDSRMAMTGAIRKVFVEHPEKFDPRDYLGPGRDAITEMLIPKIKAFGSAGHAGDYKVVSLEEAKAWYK
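Giardia FBPA (40 nM reagent) was preincubated 10 min at RT with compound (up to 57.5 uM final), then substrate plus GAPDH/TPI/NAD/arsenate coupling system with diaphorase/resazurin was added; resorufin fluorescence (525/598 nm) was read after 20 min.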
Vaccinia mCherry – inhibitors of vaccinia virus infection (mCherry reporter signal). Vaccinia virus mCherry reporter infection, fluorescence. Potency, µM (series often up to 36.5 µM), for the others: at the top dose activity change, negative = inhibition, actives largely listed as inhibitors. hit rate 0.63% among 310,000. AID 720579; calls by dose curve; tested in A549 cells; also: potency is read from the fitted curve at half-maximal effect; nearly all actives have a fitted effect of over 35% in size
An asterisk follows results filed as active; i = inactive; ? = inconclusive; nt = no result shown; + = active, no number; [ ] = remark or other dose. In the library only some 7.5% were active in any assay of this set; here they are far more common. Unless noted, calls follow the shape of the dose curve; as a rule, active = well fitted curve in the direction sought with a large enough effect; inconclusive = small, poorly fitted or top-dose-only effect, or another doubt; inactive = no such curve, though single readings can be large; an effect the other way counts as inactive or inconclusive. % is scaled to controls: 0 for no effect and ±100 for the full control effect.

SMILES	HCV inhibitor	HCMV antiviral	FMDV inh	Vaccinia Venus	FBPA Giardia inh	Vaccinia mCherry
COc1cc2c(cc1NC(=O)c1cccnc1)oc1ccccc12	3.2µM*	44	40%	-30%	-2%	?
COc1ccc(-c2[nH]c(-c3ccc(Cl)cc3)nc2SCC(=O)NCC2CCCO2)cc1 (stereo not given)	nt	-10	8%	-18%	nt	-17%
Cn1c(=O)cnc2cnc(Nc3ccccc3)nc21	nt	nt	11%	nt	-14%	nt
CC(=O)N1CCN(c2ccc(NC(=O)c3ccc(C(C)(C)C)cc3)cc2)CC1	?	-86*	nt	?	-2%	-20%
N#Cc1nc(-c2ccccc2Cl)oc1NCC1CCCO1 (stereo not given)	13µM*	26	-7%	-30%	0%	-33%
N#C/C(=C\c1cc([N+](=O)[O-])c(N2CCOCC2)cc1N1CCOCC1)c1nc2ccccc2[nH]1	?	-29	-15%	-11%	-7%	-18%
Cc1ccc(Sc2ccc(N3CCCC(C(=O)Nc4ccc(F)cc4)C3)nn2)cc1 (stereo not given)	nt	-24	-14%	-13%	nt	-14%
COc1cccc(Nc2cc3c(cn2)cc(-c2cccc(C(F)(F)F)c2)n3C)c1	nt	-80*	nt	nt	nt	nt
COc1ccc(CNC(=O)c2cc3c(C)nc4ccccc4c3o2)c(OC)c1	3.2µM*	nt	?	?	2%	-19%
COc1ccc(NC(=O)c2cc(-c3cccnc3)nc3ccc(C)cc23)cc1OC	?	-17	-14%	-9%	nt	-12%
Nc1c2c(nc3ccc(Br)cc13)N(c1ccccc1)CC2	7.1µM*	-9	nt	-10%	?	-1%
O=[N+]([O-])c1ccc(NC(=S)NCc2ccncc2)cc1	?	-19	-6%	-3%	2%	-19%
O=C(c1ccco1)N1CCc2[nH]nc(-c3ccc(Cl)cc3)c2C1	11µM*	-19	?	-25%	nt	-4%
CC1(C)C(O)CC(O)[C@]2(C)C1CC(=O)[C@]1(C)C2CC[C@@]2(C)C(c3ccoc3)OC(=O)C3OC321 (stereo not given in full)	nt	nt	-1%	-7%	6%	-13%
c1ccc(C2=NOC(c3nnc(-c4ccccc4)o3)C2)cc1 (stereo not given)	12%	0	33%	-3%	nt	-6%
Cc1noc(C)c1CCC(=O)N1CCCC(CCC(=O)NCc2ccc(F)c(F)c2)C1 (stereo not given)	29%	-29	-1%	-6%	4%	-23%
CCOC(=O)[C@@H]1[C@H]2COc3ccccc3[C@@H]2N2C(=O)N(c3ccccc3)C(=O)[C@]12C	-6%	42	0%	-17%	-5%	i
CCCCn1nnnc1C(C1CC1)N1C(=O)C(=O)c2ccccc21 (stereo not given)	nt	-9	nt	nt	nt	nt
COc1cc(/C=C2\CC/C(=C\c3cc(OC)c(OC)c(OC)c3)C2=O)cc(OC)c1OC	13µM*	-6	?	-17%	-2%	-9%
CC1CCCC(NC(=O)C2CCN(S(=O)(=O)N3CCCCC3)CC2)C1C (stereo not given)	-1%	27	-19%	nt	15%	nt
COc1ccc(C(=O)C2CCCN(Cc3cccn3-c3nccs3)C2)cc1F (stereo not given)	-25%	-64*	-6%	-14%	6%	-29%
COC(=O)c1cc(CNC(=O)c2ccncc2)cc(NC(=O)c2ccccc2Cl)c1	nt	nt	-1%	-9%	nt	-6%
Cc1ccc(S(=O)(=O)CCC(=O)OCc2nnc(-c3ccc([N+](=O)[O-])cc3)o2)cc1	13%	28	-16%	-3%	nt	-14%
N#CC1(NC(=O)CN2c3cccc4cccc(c34)S2(=O)=O)CCCCC1	9%	-20	1%	-18%	nt	-5%
CC12CCC(=O)C=C1CCC1C2CCC2(C)C(c3csc(N)n3)CCC12 (stereo not given)	10µM*	-93*	13µM*	-27%	nt	i
SMILES	HCV inhibitor	HCMV antiviral	FMDV inh	Vaccinia Venus	FBPA Giardia inh	Vaccinia mCherry
CC(=O)c1cc(Cl)ccc1OC(=O)c1ccco1	3%	5	nt	-7%	-1%	i
CC(=O)COc1cccc2ccc(/C=C/c3ccc(Br)s3)nc12	11µM*	37	-3%	nt	-8%	nt
CCN(CC)c1ccc(/C=C2/SC(=O)N(C(C)C)C2=O)o1	?	-86*	11%	58%	?	-21%
C/C=C/c1ccc(OCC(O)CN2CCCCC2CC)c(OC)c1 (stereo not given)	2.5µM*	-38	-9%	-11%	?	-8%
CCSc1nnc(C(C)NC(=O)c2ccc(OC)cc2)n1C (stereo not given)	nt	nt	-6%	-5%	nt	-5%
CC(=O)N1c2ccc(S(=O)(=O)N3CCC(C(=O)Nc4ccc(F)cc4)CC3)cc2CC1C (stereo not given)	11µM*	?	-28%	-16%	10%	i
COc1cc(C(=O)Oc2cccc(Nc3ncnc4ccccc34)c2)cc(OC)c1OC	25µM*	-70*	nt	-10%	-4%	-10%
O=C(C[C@@H]1C/C=C\CC[C@H](Cc2ccc(F)cc2)C(=O)OC[C@@H]2CCCN2C1=O)NCCO	14%	-14	-22%	-20%	nt	i
CCN1/C(=C/c2cc[n+](C)cc2)C=Cc2cc(C)ccc21	5µM*	-100*	5µM*	-3%	?	?
COc1ccc(-n2c(SCC(=O)NCc3ccc(Cl)cc3)nc3ccsc3c2=O)cc1	nt	-13	-10%	-7%	nt	-13%
Oc1ccc(C=NNc2nc3ccccc3s2)c(O)c1	?	-63*	13%	?	nt	5µM*
C=CCn1c(SCC(=O)c2ccc(O)c(O)c2)nnc1-c1cccc(Cl)c1	4µM*	23	-27%	-21%	nt	-16%
Cc1ccccc1C(=O)Nc1ccnn1C1CCN(Cc2cccnc2)CC1	18%	-28	-8%	-3%	-3%	i
O=C1NC(=O)N(Cc2ccccc2)C(=O)/C1=C/C=C/c1ccco1	?	0	13µM*	nt	7%	nt
O=C(NCc1ccco1)c1ccc(Cl)c(S(=O)(=O)N2CCOCC2)c1	6%	6	19%	nt	1%	nt
